The target of assay [1] is T1, Methionyl-tRNA synthetase, putative (Leishmania donovani (strain BPK282A1)) (UniProt E9BF75).
T1 sequence (whole entry): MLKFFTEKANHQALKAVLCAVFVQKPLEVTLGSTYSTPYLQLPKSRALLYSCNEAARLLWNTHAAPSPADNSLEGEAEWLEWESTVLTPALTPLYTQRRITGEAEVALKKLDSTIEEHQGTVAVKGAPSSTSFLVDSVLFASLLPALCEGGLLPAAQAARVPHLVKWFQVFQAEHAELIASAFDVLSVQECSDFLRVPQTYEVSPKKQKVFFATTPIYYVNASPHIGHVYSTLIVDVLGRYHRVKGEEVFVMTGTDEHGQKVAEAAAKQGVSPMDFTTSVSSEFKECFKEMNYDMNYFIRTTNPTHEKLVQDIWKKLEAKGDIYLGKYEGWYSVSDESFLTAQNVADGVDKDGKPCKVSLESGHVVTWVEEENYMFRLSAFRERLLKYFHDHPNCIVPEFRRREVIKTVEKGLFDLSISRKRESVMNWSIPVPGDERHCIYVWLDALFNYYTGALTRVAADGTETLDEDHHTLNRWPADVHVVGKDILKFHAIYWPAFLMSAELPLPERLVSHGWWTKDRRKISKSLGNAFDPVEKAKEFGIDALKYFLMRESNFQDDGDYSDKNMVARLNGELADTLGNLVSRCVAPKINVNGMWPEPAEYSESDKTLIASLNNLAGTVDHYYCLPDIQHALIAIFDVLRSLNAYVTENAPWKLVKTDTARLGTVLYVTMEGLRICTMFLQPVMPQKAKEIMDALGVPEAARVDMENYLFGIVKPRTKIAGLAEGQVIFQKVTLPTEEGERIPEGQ
Nature of the assay: Leishmania donovani Methionine tRNA synthetase (LdMetRS):v7. Dose response assay. It is filed as functional. Details: conc 80 nM, time 150 minutes.

Assay [2] addresses Protein translocase subunit SecA (Escherichia coli (strain K12)) (UniProt P10408). The assay is described as follows: Assay to Identify E. coli SecA ATPase Inhibitors. It is filed as functional. More on the design: scale not given: direction of the effect not stated beside the values. The note with it: 30 µM.
The target of assay [3] is T2, Ubiquitin-activating enzyme e1, putative (Leishmania donovani (strain BPK282A1)) (UniProt E9BSI1).
T2 sequence (whole entry): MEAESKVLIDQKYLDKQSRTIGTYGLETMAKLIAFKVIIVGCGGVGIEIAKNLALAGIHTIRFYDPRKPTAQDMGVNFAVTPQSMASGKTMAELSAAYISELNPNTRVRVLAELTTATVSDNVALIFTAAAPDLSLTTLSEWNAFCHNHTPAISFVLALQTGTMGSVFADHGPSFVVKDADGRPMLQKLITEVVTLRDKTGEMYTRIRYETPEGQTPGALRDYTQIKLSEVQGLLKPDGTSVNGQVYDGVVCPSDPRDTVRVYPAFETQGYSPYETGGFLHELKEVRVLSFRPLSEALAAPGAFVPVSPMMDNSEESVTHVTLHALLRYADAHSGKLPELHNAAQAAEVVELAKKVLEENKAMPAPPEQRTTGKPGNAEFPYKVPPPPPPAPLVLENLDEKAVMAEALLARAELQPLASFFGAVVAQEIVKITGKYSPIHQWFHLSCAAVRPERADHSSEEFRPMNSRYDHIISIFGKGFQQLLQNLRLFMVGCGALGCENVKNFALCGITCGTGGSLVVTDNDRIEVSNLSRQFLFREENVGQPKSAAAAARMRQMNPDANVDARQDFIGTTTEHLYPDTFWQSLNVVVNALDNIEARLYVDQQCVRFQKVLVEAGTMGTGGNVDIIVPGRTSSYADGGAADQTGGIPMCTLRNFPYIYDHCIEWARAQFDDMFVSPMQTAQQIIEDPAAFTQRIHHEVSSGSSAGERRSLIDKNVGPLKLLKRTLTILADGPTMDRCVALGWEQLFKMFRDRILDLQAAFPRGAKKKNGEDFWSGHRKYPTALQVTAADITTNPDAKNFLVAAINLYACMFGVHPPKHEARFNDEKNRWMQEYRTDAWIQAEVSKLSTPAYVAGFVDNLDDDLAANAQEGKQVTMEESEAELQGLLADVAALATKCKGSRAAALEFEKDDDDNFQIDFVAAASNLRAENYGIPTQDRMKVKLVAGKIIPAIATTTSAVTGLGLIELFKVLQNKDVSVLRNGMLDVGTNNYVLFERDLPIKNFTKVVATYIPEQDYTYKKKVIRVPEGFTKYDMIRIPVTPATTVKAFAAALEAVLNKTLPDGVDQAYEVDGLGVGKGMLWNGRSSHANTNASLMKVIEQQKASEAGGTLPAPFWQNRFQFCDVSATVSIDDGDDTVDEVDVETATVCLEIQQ
The assay is described as follows: Leishmania donovani Ubiquitin Activating Enzyme (LdE1). It is filed as functional. Details: scale not given: direction of the effect not stated beside the values. The note with it: 30 µM.

Assay [4] concerns the target AMP-activated protein kinase, AMPK (Homo sapiens) (UniProt P54646+O43741+P54619+Q9UGJ0+Q9Y478+Q13131+Q9UGI9). The assay is described as follows: AMP-dependent Kinase enzyme assay. An in vitro enzyme assay that detects ADP turnover that is directly proportional to AMPK activity. This uses naive AMPK that is activated during the assay with MK-8722. The class given is functional. More on the design: scale not given: direction of the effect not stated beside the values. The note with it: 30 µM.

The target of assay [5] is Sialic acid-binding Ig-like lectin 9 (Homo sapiens) (UniProt Q9Y336). The assay is described as follows: Hs-Siglec9 ALPHAscreen SOP 20170721. More on the design: scale not given: direction of the effect not stated beside the values. To be noted: 10 µM. Background: Alpha assays give light when donor and acceptor beads are brought close together.
In assay [6] the test system is Trypanosoma cruzi. Nature of the assay: Trypanosoma cruzi phosphomannomutase and mannose-1-phosphate guanylyltransferase assay. It is filed as functional. Details: scale not given: direction of the effect not stated beside the values. To be noted: 10 µM.
Assay [7] concerns the target T3, Arginase-2, mitochondrial (Homo sapiens) (UniProt P78540).
T3 sequence (whole entry): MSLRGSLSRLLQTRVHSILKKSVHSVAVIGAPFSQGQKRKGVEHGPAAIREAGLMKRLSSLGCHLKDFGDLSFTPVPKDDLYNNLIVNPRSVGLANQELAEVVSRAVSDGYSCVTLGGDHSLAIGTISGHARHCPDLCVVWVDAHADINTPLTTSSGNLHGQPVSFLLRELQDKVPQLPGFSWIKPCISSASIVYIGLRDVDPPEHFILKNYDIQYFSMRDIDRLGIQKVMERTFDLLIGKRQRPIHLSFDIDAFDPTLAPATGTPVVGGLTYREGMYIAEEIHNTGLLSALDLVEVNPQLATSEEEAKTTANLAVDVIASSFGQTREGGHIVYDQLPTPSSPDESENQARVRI
Nature of the assay: in vitro enzyme assay to detect the production of urea directly proportional to the activity of Arginase II. To be noted: 33.3 µM. It is filed as functional. Details: scale not given: in the data most compounds retested in dose-response had high values.

The target of assay [8] is T4, Proteasome subunit beta (Trypanosoma cruzi) (UniProt O96673).
T4 sequence (whole entry): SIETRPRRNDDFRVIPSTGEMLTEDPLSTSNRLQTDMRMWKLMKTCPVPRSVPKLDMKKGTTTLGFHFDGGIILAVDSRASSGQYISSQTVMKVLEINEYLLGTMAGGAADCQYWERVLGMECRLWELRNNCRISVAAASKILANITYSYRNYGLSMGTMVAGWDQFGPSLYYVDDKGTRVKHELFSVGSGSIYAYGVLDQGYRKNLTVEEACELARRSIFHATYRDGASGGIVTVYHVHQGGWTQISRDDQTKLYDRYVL
Nature of the assay: Trypanosoma cruzi proteasome chymotrypsin-like activity (TcProtChymo) assay. The note with it: 9.37 µM. Details: scale not given: in the data most compounds retested in dose-response had high values. It is filed as functional.

Assay [9] is filed under the species Homo sapiens. The assay is described as follows: To identify inhibition of the IFN signalling (Jak-Stat) pathway via expression of an eGFP reporter gene under the control of an IFN-stimulated response element (ISRE) containing MxA promoter. The note with it: 30 µM. The class given is functional. Details: scale not given: direction of the effect not stated beside the values. Background: In a reporter assay the amount or activity of a reporter protein is the signal.

The target in assay [10] is T5, Tyrosyl-tRNA synthetase, putative (Trypanosoma cruzi (strain CL Brener)) (UniProt Q4DSP6).
T5 sequence (whole entry): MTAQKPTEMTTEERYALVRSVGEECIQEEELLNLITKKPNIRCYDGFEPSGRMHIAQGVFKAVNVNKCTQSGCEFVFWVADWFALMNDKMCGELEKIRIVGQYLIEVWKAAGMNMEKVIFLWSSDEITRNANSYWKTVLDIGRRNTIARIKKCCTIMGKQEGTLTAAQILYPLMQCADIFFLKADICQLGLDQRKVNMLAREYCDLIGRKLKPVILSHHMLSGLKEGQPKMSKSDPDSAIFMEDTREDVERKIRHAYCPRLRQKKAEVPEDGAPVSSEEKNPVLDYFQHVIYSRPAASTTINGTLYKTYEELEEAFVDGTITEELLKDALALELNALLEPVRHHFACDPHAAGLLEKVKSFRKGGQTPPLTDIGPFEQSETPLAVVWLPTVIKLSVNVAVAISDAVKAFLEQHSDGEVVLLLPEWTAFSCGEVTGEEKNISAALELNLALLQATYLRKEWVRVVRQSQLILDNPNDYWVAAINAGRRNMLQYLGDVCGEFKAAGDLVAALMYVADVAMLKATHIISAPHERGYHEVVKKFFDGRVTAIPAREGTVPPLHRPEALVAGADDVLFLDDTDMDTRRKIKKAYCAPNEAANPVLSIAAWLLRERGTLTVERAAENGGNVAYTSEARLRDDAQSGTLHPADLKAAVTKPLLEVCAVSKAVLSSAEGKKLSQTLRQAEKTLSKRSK
Nature of the assay: Trypanosoma cruzi tyrosyl tRNA synthetase (TcYRS) _High Tyrosine SOP. The class given is functional. More on the design: scale not given: in the data most compounds retested in dose-response had high values. To be noted: 30 µM.

Assay [11] addresses T5, Tyrosyl-tRNA synthetase, putative (Trypanosoma cruzi (strain CL Brener)). Nature of the assay: Trypanosoma cruzi tyrosyl tRNA synthetase (TcYRS) SOP. It is filed as functional. Details: scale not given: direction of the effect not stated beside the values. To be noted: 30 µM.
For assay [12], the target named is Chromo domain-containing protein 1 (Saccharomyces cerevisiae (strain ATCC 204508 / S288c) (Baker's yeast)) (UniProt P32657). The assay is described as follows: ScCHD-1 Enzyme Inhibition Assay. To be noted: 30 µM. The class given is functional. More on the design: scale not given: in the data most compounds retested in dose-response had high values.

The structures appear in SMILES notation. For part of these data: Potency and affinity values are given separately.

Chain of Chromo domain-containing protein 1 (Saccharomyces cerevisiae (strain ATCC 204508 / S288c) (Baker's yeast)) (P32657 whole entry, the tested form may be a part): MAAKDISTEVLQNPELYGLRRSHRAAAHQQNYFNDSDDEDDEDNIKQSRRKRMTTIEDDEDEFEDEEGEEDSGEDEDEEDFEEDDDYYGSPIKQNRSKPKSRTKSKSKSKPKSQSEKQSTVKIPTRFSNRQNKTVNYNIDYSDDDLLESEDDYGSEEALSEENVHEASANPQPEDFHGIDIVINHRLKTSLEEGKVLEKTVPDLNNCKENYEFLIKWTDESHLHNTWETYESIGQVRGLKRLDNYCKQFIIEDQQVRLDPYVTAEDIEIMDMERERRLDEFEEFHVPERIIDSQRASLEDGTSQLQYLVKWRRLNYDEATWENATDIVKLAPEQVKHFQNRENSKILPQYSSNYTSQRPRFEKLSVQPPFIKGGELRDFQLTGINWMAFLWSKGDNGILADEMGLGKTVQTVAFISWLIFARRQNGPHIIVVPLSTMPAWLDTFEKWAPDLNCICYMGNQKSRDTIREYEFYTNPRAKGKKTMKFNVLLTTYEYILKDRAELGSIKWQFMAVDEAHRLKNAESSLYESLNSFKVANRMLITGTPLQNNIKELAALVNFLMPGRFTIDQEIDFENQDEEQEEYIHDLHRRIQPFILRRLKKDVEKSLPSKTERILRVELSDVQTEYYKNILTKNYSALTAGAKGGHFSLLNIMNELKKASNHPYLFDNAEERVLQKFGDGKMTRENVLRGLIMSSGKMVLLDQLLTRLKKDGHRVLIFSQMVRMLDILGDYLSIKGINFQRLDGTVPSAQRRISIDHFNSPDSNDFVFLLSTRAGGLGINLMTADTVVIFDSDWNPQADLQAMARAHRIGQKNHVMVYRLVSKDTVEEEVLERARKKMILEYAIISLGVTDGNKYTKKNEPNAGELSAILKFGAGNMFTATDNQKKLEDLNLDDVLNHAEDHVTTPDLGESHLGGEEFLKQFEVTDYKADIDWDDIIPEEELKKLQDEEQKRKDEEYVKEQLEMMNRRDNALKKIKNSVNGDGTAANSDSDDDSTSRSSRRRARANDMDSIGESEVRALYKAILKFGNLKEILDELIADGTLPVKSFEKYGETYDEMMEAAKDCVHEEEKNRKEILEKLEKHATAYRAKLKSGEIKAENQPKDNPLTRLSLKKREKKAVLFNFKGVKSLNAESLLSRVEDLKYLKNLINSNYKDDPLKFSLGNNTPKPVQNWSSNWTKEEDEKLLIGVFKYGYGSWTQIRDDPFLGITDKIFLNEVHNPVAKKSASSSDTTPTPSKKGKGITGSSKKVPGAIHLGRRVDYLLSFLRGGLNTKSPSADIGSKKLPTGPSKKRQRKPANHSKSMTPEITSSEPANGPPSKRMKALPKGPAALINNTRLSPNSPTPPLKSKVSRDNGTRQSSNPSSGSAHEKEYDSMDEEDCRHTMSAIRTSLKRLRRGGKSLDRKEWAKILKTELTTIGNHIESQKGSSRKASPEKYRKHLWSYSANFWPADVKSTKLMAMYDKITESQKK
Chain of Sialic acid-binding Ig-like lectin 9 (Homo sapiens) (Q9Y336 whole entry): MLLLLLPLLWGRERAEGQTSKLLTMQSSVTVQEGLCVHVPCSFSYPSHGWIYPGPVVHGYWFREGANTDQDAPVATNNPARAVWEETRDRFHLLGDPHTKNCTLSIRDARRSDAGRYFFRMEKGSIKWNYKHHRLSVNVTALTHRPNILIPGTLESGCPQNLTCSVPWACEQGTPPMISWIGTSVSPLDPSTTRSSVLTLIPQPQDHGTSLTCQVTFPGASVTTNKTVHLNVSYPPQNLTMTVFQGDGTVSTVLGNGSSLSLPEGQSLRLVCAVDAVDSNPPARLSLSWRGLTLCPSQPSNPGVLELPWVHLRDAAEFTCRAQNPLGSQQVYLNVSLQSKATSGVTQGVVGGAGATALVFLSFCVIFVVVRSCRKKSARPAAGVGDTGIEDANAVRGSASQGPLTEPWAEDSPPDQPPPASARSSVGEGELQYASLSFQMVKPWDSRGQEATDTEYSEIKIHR
Chain of Protein translocase subunit SecA (Escherichia coli (strain K12)) (P10408 whole entry): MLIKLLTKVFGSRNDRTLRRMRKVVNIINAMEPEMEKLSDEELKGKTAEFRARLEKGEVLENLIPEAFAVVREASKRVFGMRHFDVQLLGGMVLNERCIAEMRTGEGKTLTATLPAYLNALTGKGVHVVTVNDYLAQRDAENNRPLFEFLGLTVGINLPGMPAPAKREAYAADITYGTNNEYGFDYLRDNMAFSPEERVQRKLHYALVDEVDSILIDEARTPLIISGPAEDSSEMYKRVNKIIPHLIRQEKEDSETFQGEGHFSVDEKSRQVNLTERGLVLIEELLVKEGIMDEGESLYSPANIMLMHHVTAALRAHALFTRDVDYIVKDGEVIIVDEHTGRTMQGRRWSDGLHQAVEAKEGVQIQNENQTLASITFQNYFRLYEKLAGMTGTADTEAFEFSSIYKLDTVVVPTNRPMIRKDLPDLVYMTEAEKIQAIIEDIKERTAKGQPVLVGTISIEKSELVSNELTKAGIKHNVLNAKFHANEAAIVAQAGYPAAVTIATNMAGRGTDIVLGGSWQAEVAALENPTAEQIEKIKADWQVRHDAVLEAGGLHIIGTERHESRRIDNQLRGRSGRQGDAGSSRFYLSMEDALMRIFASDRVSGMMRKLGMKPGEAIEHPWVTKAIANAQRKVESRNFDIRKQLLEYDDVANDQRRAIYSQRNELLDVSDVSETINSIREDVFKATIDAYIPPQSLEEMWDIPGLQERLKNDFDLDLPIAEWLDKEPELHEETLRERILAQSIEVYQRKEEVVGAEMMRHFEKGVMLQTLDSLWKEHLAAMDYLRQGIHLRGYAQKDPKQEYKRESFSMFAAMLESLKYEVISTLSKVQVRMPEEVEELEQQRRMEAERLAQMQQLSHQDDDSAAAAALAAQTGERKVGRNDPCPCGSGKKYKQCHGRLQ

For the compound `Cc1cccnc1NC(=O)NCc1ccc(N2CCNC(=O)C2)cc1`, the PXC50 is 4.39 in assay [1] (BOTTOM 2.91901785, HILLSLOPE 1.51189845, MAX_EFFECT 82.83828383, TOP 100.0); 4.45 in [1] (BOTTOM 3.848291916, HILLSLOPE 1.411514836, MAX_EFFECT 84.7826087, TOP 100.0); 4.48 in assay [1] (BOTTOM 5.032769966, HILLSLOPE 1.524648586, MAX_EFFECT 89.96415771, TOP 100.0); below 4 in assay [1] (MAX_EFFECT 2.073365231); below 4 in assay [1] (MAX_EFFECT 2.495201536). The Percent Effect in assay [2] was -3.51%; in assay [3], 15.6%; in [4], 9.04%; in assay [5], 11.4%; in assay [6] it was 1.5%; in assay [7] it was -2.13%. Besides, the Percent Effect in [8] is 8.78%; in [9], 5.74%; in assay [10], 41.8%; in assay [11] it was 34.1%; in assay [12] it was -8.16%.

On to `O=C(NCc1cnn2cccnc12)c1cccc(CC2CCNCC2)c1`, for which the PXC50 in assay [1] (BOTTOM 2.141206025, HILLSLOPE 1.62116593, MAX_EFFECT 62.52189142, TOP 100.0) was 4.14; in assay [1] (BOTTOM 2.892347169, HILLSLOPE 1.976450586, MAX_EFFECT 93.87755102, TOP 100.0), 4.43; in [1] (BOTTOM 5.673984802, HILLSLOPE 1.822868055, MAX_EFFECT 90.57971014, TOP 100.0) it was 4.44. In addition, the Percent Effect in [4] came out at 2.98%.

For the compound `CCN(CC)c1ccc2ccc(C(=O)NC3CC3)cn12`, the PXC50 in assay [1] (MAX_EFFECT 23.88888889), in [1] (MAX_EFFECT 27.69953052), in assay [1] (MAX_EFFECT 36.60245184), in [1] (MAX_EFFECT 45.65217391) and in assay [1] (MAX_EFFECT 46.2585034) was below 4 throughout.

`CC(C)c1nc(CNC2CCCN(c3cccnn3)C2)no1` (stereo not given): the PXC50 in [1] (BOTTOM -4.804668592, HILLSLOPE 1.43236327, MAX_EFFECT 76.8115942, TOP 100.0) was 4.38; in assay [1] (BOTTOM -10.26857321, HILLSLOPE 1.286287287, MAX_EFFECT 68.70748299, TOP 100.0), 4.3; in [1] (MAX_EFFECT 0.790513834), below 4; in assay [1] (MAX_EFFECT 4.444444444), below 4; in assay [1] (MAX_EFFECT 61.12084063), below 4.

(Values after ChEMBL document CHEMBL3988442, “University of Dundee, Small-Polar-MMV Screening Library” (2021).)
